About 79,000 compounds went through this panel and 15% of them were active in at least one assay; those are over-represented in the sample as a whole. No stated cut-off is given here; in the data, active means growth inhibition above about 70%; inactive means the rest.
What was measured:
[1] = NCI Yeast Anticancer Drug Screen. Data for the rad50 strain (AID 155);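 further: 0% = growth of vehicle-only cultures of the same strain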; conditions: S. cerevisiae rad50 strain growth inhibition; at 50.0 µM; stronger effect = higher value
How it was run: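 Yeast carrying a defined DNA repair defect were exposed to test compounds, and growth was compared with vehicle-treated controls to give percent inhibition.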

[2] = NCI Yeast Anticancer Drug Screen. Data for the mec2-1 strain (AID 157); conditions: S. cerevisiae mec2-1 strain, at 50.0 µM, stronger effect = higher value
How it was run: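 Cells of the genetically defined mec2-1 yeast strain are incubated with test compound. Inhibition of growth is calculated against vehicle-treated controls.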

[3] = NCI Yeast Anticancer Drug Screen. Data for the sgs1 mgt1 strain (AID 161);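 further: 0% = growth of cultures given vehicle only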; conditions: S. cerevisiae sgs1 mgt1 strain, at 50.0 µM, stronger effect = higher value
How it was run: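 Mutant yeast exposed to compound; growth scored against vehicle-only wells.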

[4] = NCI Yeast Anticancer Drug Screen. Data for the cln2 rad14 strain (AID 165);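 further: 0% = growth equal to vehicle treated cultures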; conditions: S. cerevisiae cln2 rad14 strain, at 50.0 µM, stronger effect = higher value
How it was run: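 The screen exposed genetically defined yeast (cln2 rad14) to test compounds and scored growth inhibition relative to vehicle-treated controls.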

[5] = NCI Yeast Anticancer Drug Screen. Data for the bub3 strain (AID 167); conditions: S. cerevisiae bub3 mutant strain, at 50.0 µM, stronger effect = higher value
How it was run: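 Compounds were applied to a genetically altered yeast strain carrying a cell-cycle control defect. Growth inhibition was scored against vehicle-treated controls.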

[6] = NCI Yeast Anticancer Drug Screen. Data for the mlh1 rad18 strain (AID 175); conditions: S. cerevisiae mlh1 rad18 strain growth inhibition; at 50.0 µM; stronger effect = higher value
How it was run: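 Compound-treated yeast growth, normalised to vehicle controls. Strain bears defined DNA repair mutations.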

Measured: growth inhibition

CC12CCC(O)CC1=CCC1C2CCC2(C)C(C(=O)O)=CCC12 (stereo not given)
inactive: [1] 1.3% | [2] 46.5% | [3] 29.6% | [4] 21.8% | [5] 49.1% | [6] 34.5%

O=C1/C(=N\N(C(=O)c2ccccc2)c2ccccc2)c2cccc3cccc1c23
inactive: [1] 11.8% | [2] 49% | [3] 20.4% | [4] 12.2% | [5] 24.9% | [6] 35.9%

C=CCc1ccc(OC(=O)CC)c(OC)c1
inactive: [1] -8.1% | [2] -22.4% | [3] -16.4% | [4] -8.75% | [5] -10.8% | [6] -9.95%

CCOC(C#CC(C)=O)OCC
inactive: [1] 31.1% | [2] 31.3% | [3] 22.9% | [4] 6.65% | [5] 46% | [6] 47.9%

O=C1C=C(Nc2nc(C(=O)O)cc(=O)[nH]2)c2ccccc2C1=O
inactive: [1] 8.7% | [2] -15.2% | [3] -29.3% | [4] 15.9% | [5] -25.6% | [6] -24.6%

COc1cccc2c1CCC1(O)OC(=O)CC21 (stereo not given)
inactive: [1] -17.4% | [2] 5.15% | [3] -20.5% | [4] 2.1% | [5] -6.5% | [6] -15.1%

O=C1C(=C(C(F)(F)Cl)C(F)(F)Cl)C2CCC1C2 (stereo not given)
inactive: [1] 12% | [2] -3.35% | [3] 14.3% | [4] 14.6% | [5] 21.2% | [6] 7.7%

CN(C)CSCCO
inactive: [1] -2.8% | [2] -1.5% | [3] -5.7% | [4] -14.8% | [5] -5.1% | [6] 0.45%

CCCNc1nc2c(s1)c1c(O)c3c(O)c(C)c4c(c32)C(=O)C(C)(O/C=C\C(OC)C(C)C(OC(C)=O)C(C)C(O)C(C)C(O)C(C)/C=C/C=C(/C)C(=O)N1)O4 (stereo not given)
inactive: [1] 8.75% | [2] 9.7% | [3] 3.2% | [4] 10.2% | [5] 14.2% | [6] 17.3%

COc1cccc(/C=N/[N-]C(N)=O)c1[O-].[OH3+].[Pd+2]
inactive: [1] 7.65% | [2] 8.2% | [3] 15.9% | [4] 7.4% | [5] 18.9% | [6] 21.6%

COC(C)CCOC(=O)c1ccccc1C (stereo not given)
inactive: [1] 10% | [2] -6.1% | [3] 0.8% | [4] -21.8% | [5] 24.9% | [6] 3.2%

COCn1c(C)c(C)c2c(=O)oc(=O)[nH]c21
inactive: [1] -23.2% | [2] 17.7% | [3] -30.6% | [4] -11.3% | [5] 16.6% | [6] -25.5%

CN/N=C(/c1nc2ccc([N+](=O)[O-])cc2[nH]c1=O)C(O)c1ccc(C(O)/C(=N\NC)c2nc3ccc([N+](=O)[O-])cc3[nH]c2=O)cc1 (stereo not given)
inactive: [1] 31.2% | [2] -5.55% | [3] 0.6% | [4] -26.2% | [5] -3.85% | [6] 19.4%

Nc1c[nH]c(=S)s1
inactive: [1] 36.9% | [2] 18.8% | [3] 54.7% | [4] 0.9% | [5] 39.6% | [6] 51.2%

COc1cc(/C=C/C(=O)c2sc(NNC(C)=O)nc2C)ccc1O
inactive: [1] 15.6% | [2] 6.85% | [3] 19.3% | [4] 23.1% | [5] 18.8% | [6] 27.1%

FC(F)(F)c1cc(Nc2nc(-c3ccccc3)nc3c2C(=NCc2ccco2)OC3=NCc2ccco2)ccc1Cl
inactive: [1] 5% | [2] 14.6% | [3] 2.9% | [4] -6.35% | [5] -4.7% | [6] 9.75%

CC(=O)Nc1ccc(Sc2ccc(NC(C)=O)cc2O)c(O)c1
inactive: [1] 34.1% | [2] 17% | [3] 32% | [4] -31.4% | [5] 14.7% | [6] 41.9%

COc1ccccc1C=NC12CC3CC(CC(C3)C1)C2
inactive: [1] -29.2% | [2] -12.6% | [3] 2.55% | [4] 1.9% | [5] -4.2% | [6] -16.6%

CCCCOC(=O)C1C=C(N)CCC1 (stereo not given)
inactive: [1] 12.8% | [2] 6.8% | [3] -3.35% | [4] -32.6% | [5] -9.05% | [6] -16.4%

O=C(NCCc1ccccc1)c1c(O)c2ccccc2[nH]c1=O
inactive: [1] 5.85% | [2] 11.9% | [3] 23.7% | [4] 18.2% | [5] 14.1% | [6] 10%

Nc1cc(=O)[nH]c(SC2OC(CO)C(O)C2O)n1 (stereo not given)
inactive: [1] 29.1% | [2] -9.6% | [3] 9% | [4] -44.1% | [5] 0.1% | [6] 17.6%

COC(=O)C1=CN=C(C(=O)OC)NN1
inactive: [1] 13.9% | [2] 0.25% | [3] -8.6% | [4] 15.8% | [5] -4.45% | [6] 3.15%

CC(=O)OC(Cc1ccc2ccccc2n1)(C(F)(F)F)C(F)(F)F
inactive: [1] -17.6% | [2] -16.1% | [3] -8.05% | [4] 6.2% | [5] 5.5% | [6] -24.5%

Cc1ccccc1C1(O)c2cccc3cccc(c23)C1(O)c1ccccc1C (stereo not given)
inactive: [1] 2.95% | [2] 8.45% | [3] -7.45% | [4] -10.9% | [5] 10.9% | [6] -22.4%

COc1ccc(-n2c(N)c(C#N)c(C#N)c2-c2ccccc2)cc1
inactive: [1] 7.85% | [2] 8.6% | [3] -16.6% | [4] -4.95% | [5] -6.25% | [6] -49.1%

O=C(CCCN1CCC(O)(c2ccc(Cl)cc2)CC1)c1ccc(N2CCC(O)CC2)cc1
inactive: [1] 0.8% | [2] -2.05% | [3] -0.65% | [4] -44.6% | [5] 4.4% | [6] 1.1%

COC(=O)C12C=CC(C1)n1c(=O)n(-c3ccccc3)c(=O)n12 (stereo not given)
inactive: [1] -8.55% | [2] 7.25% | [3] 0.5% | [4] -0.2% | [5] 4.4% | [6] -2.9%

Nc1ccc2c(c1)C(=O)c1cc(C(=O)O)ccc1-2
inactive: [1] 21.2% | [2] -2.55% | [3] 9.75% | [4] 15.9% | [5] 12.8% | [6] -10.1%

CCOC(=O)c1ccc(N=Nc2c(N)nc(N)nc2N)cc1
inactive: [1] -10.4% | [2] 10.3% | [3] -1.7% | [4] -61.4% | [5] -0.15% | [6] -11%

Nc1cc2c3c(cccc3c1)NC2=O
inactive: [1] 47.5% | [2] 14.4% | [3] 17.9% | [4] 11% | [5] -1.5% | [6] -12.9%

COC(=O)CC1NC(=O)[C@]1(C)[C@H](C)O (stereo not given in full)
inactive: [1] -37.1% | [2] -16.2% | [3] -33% | [4] -14.3% | [5] -48.4% | [6] -48.9%

OC(CCN1CCC2CCC(C2)C1)(c1ccccc1)c1ccco1 (stereo not given)
inactive: [1] 7.75% | [2] -3.15% | [3] -5.25% | [4] -15.6% | [5] -0.05% | [6] -4.75%

NC(=S)N/N=C\c1ncccc1OCc1cccc(N)c1
inactive: [1] 32.3% | [2] 46.9% | [3] 42% | [4] 5.6% | [5] 37.4% | [6] 29.2%

CCCCCCCCCCCC(=O)OCCSC#N
inactive: [1] -7.45% | [2] 0.1% | [3] -2% | [4] -21.4% | [5] -0.2% | [6] 0.05%

Cc1cccc(C)c1NC(=O)C(=O)/C(=C(\N)c1ccccc1)c1ccccc1
inactive: [1] -14.3% | [2] -9.5% | [3] -15.2% | [4] 29.8% | [5] 10.2% | [6] -9.15%

N[N+]1(CCS(N)(=O)=O)CCOCC1
inactive: [1] -1.95% | [2] -12.6% | [3] -0.9% | [4] -31.2% | [5] -8.3% | [6] 13.5%

CC(C)(C)OC(=O)NNC(=O)c1ccc([N+](=O)[O-])cc1
inactive: [1] 17.2% | [2] -9.8% | [3] -2.5% | [4] 30.6% | [5] 3.75% | [6] 5.8%

Cc1nc(C(=O)O)c2ccccc2n1
inactive: [1] -2.8% | [2] 2.45% | [3] -8.05% | [4] 3.6% | [5] -9.65% | [6] 4.6%

CCO/C=C(/C#N)C(=O)OCC
inactive: [1] -6.8% | [2] -11.9% | [3] -20.3% | [4] -27.6% | [5] -14.3% | [6] 0.85%

O/N=C1\CCc2nonc2\C1=N/Nc1ccccc1
inactive: [1] -2.05% | [2] 2.8% | [3] -2.35% | [4] 1.45% | [5] 7% | [6] -1.9%

Reference: PubChem BioAssay (NCI)
